Screen size: about 350,000 compounds; about 2,100 (0.6%) were called active. This is one part of a sample in which actives are shown more often than they occur. A number with no mark means an inactive call.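 How the source made its calls: active means inhibition of the ligand-induced calcium signal above about 50% at the single tested concentration (limit read from the data); inactive means the rest.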

The test is described as follows: blockers of CRF-evoked CRF-R2/CRF-BP calcium response – cell-based, HEK293, calcium dye fluorescence, uHTS, primary screen (AID 588475). The conditions noted are these: CRF-induced calcium fluorescence, at 11.8 µM, stronger effect = higher value.
With `Cc1cc(=O)n2nc(N3CCC(C(=O)Nc4c(F)c(F)c(F)c(F)c4F)CC3)sc2n1`, the inhibition (usually the drop in the measured response relative to a control, in per cent) is 88.8% (active).

Regarding `Cc1cc([N+](=O)[O-])ccc1NCc1cccc([N+](=O)[O-])c1`, the inhibition was 34.2%.

In the case of `O=C(Cn1cnc([N+](=O)[O-])n1)NCCc1ccccc1`, the inhibition was 67.5% (active).

In the case of `Cc1nonc1C1CCCN1Cc1nc(-c2ccc(F)cc2F)oc1C` (stereo not given), the inhibition is 17.3%.

On to `CC(=O)c1cccc(-n2nnnc2SCC(=O)NNC(=O)C2CCCCC2)c1`, for which the inhibition is 12.7%.

As for `COc1ccc(OC)c(S(=O)(=O)Nc2c(C)nn(C)c2C)c1`, the inhibition is 6.33%.

Turning to `COc1ccc(C(=O)NC(=S)Nc2ccc(Cl)cn2)cc1OC`, the inhibition was -25.3%.

Regarding `Cc1ccc(NC(=O)Cn2sc3ccccc3c2=O)cc1`, the inhibition was 3.99%.

For the compound `Cc1ccc(C)c(S(=O)(=O)N2CC(=O)Nc3ccccc32)c1`, the inhibition is -4.23%.

For `O=C(NCc1ccncc1)c1cccc(NS(=O)(=O)c2ccc(F)c(F)c2)c1`, the inhibition was -1.96%.

For the compound `CCCn1nc(Oc2nc(NC(C)C)nc(N(C)C)n2)ccc1=O`, the inhibition is 2.18%.

As for `CCN(C(=O)CSc1ncnc2c1cnn2-c1ccccc1)C1CCS(=O)(=O)C1` (stereo not given), the inhibition is 4.09%.

For the compound `COc1ccccc1N(C)S(=O)(=O)c1ccc(Cl)c(C(=O)N2CCC(C(N)=O)CC2)c1`, the inhibition is 17.1%.

For the compound `CC1CCN(C(=O)/C(=C\c2ccccc2)NC(=O)c2ccccc2)CC1`, the inhibition was 8.16%.

With `COc1ccc(/C=C2\SC(=S)N(CCC(=O)N3CCOCC3)C2=O)cc1OC`, the inhibition is -7.34%.

In the case of `CC(C)[C@H](NC(=O)N1CCn2c1nc1ccccc12)C(=O)NCCc1ccccc1`, the inhibition was 2.7%.

Turning to `Cc1ccc(C(=O)c2coc3ccc(O)c(CN(C)C)c23)cc1`, the inhibition is -15.4%.

As to `CN(C)C(=O)c1nc2ccc(Cl)cn2c1CNCc1cccc(OC(F)(F)F)c1`, the inhibition was 21%.

`COc1ccc(CCN2C(=O)C(C)=C(C)C2=O)cc1OC`: the inhibition is -6.13%.

On to `O=C(O)CC/C(=C\c1cc2c(cc1Br)OCO2)c1nc2ccccc2s1`, for which the inhibition was 8.13%.

Consider `COc1ccc(NC(=O)C2=C(C)NC(=O)NC2c2ccccc2[N+](=O)[O-])cc1` (stereo not given), for which the inhibition is -10%.

In the case of `CN1CCN(CC(=O)C23CC4CC(CC(C4)C2)C3)CC1`, the inhibition is 7.99%.

On to `COc1ccc(-c2ccc(CCC(=O)O)n2NC(=O)c2ccc(C(C)(C)C)cc2)cc1`, for which the inhibition was 7.59%.

On to `COc1cc(CC(=O)NCc2cccs2)cc(OC)c1OC`, for which the inhibition is 63.8% (active).

With `O=C(OCC(=O)N1CCc2ccccc21)c1ccc([N+](=O)[O-])cc1`, the inhibition is -3.17%.

Regarding `Cc1cccc(NC(=O)c2nc(S(=O)(=O)Cc3ccccc3)ncc2Cl)c1`, the inhibition is 45.5%.

With `CCn1c(SCC(=O)NC2CC2)nnc1-c1ccccn1`, the inhibition is 2.34%.

For the compound `FC(F)(F)c1cc(-c2ccco2)nc(NCc2ccc(Cl)cc2)n1`, the inhibition is -24.6%.

In the case of `O=C(COc1ccc(NC(=O)c2ccccc2[N+](=O)[O-])cc1)c1ccc(F)cc1`, the inhibition is 20.8%.

`Cc1cccc(C(=O)C(O)(c2ccccc2)C2CCCCC2=O)c1` (stereo not given): the inhibition is -14%.

As to `COCCCNC(=O)c1ccc(CNS(=O)(=O)c2ccc(NC(C)=O)cc2)cc1`, the inhibition was -2.43%.

As to `CCc1nn(CC(=O)N2CCN(CC)CC2)c(=O)c2cccn12`, the inhibition is -5.15%.

Consider `Cc1ccccc1Nc1scc(-c2ccc(Br)cc2)[n+]1-c1ccccc1C`, for which the inhibition is 56.5% (active).

Consider `Cc1cc(C)c(C#N)c(SCS(=O)c2ccc(C(C)(C)C)cc2)n1` (stereo not given), for which the inhibition was 1.43%.

Take `COC(=O)C(CC(=O)Nc1cc(C)ccc1C)Nc1ccccc1OC` (stereo not given): the inhibition is 70.2% (active).

Regarding `COCC(=O)N1CCc2ccc(NC(=O)c3ccccc3Cl)cc2C1`, the inhibition was 6.03%.

Take `O=C(NNC(=S)NCCCN1CCOCC1)c1ccncc1`: the inhibition was 1.88%.

As for `O=C1/C(=C/c2cccs2)CCc2ccccc21`, the inhibition was -1.09%.

As for `Cc1c(NC(=O)c2coc(=O)c(Br)c2)c(=O)n(-c2ccccc2)n1C`, the inhibition is -18.5%.

`O=C(NCC(=O)N(CC1CCCO1)C(C(=O)NC1CCCCC1)c1ccccc1)c1ccco1` (stereo not given): the inhibition is 2.38%.

As to `COc1ccc(C2C(C#N)=C(N)Oc3n[nH]c(C)c32)cc1CN1CCN(c2ccc(F)cc2)CC1` (stereo not given), the inhibition was 3.36%.

With `Cc1nc(N)c(Br)c(C)c1Br`, the inhibition was -2.67%.

In the case of `COc1ccccc1N(C)C(=O)c1cc(S(=O)(=O)N2CCc3ccccc32)cn1C`, the inhibition was -4.87%.

As for `COc1ccc(CC(NC(C)=O)C(=O)NC2CCN(C(=O)c3ccc(Cl)cc3)CC2)cc1` (stereo not given), the inhibition was 13.1%.

On to `CCCCn1c(N)c(N(CC(C)C)C(=O)CN(C)S(=O)(=O)c2ccc(F)cc2)c(=O)[nH]c1=O`, for which the inhibition was -2.99%.

In the case of `CCc1nc2ccccc2n(CCOCCOCCn2c(=O)c(CC)nc3ccccc32)c1=O`, the inhibition was -9.64%.

In the case of `COc1ccc(Br)cc1/C=N/Nc1ccc(S(=O)(=O)Nc2ccccc2C(=O)O)cc1[N+](=O)[O-]`, the inhibition was 14.6%.

As for `O=C(NC(Nc1nc2ccc([N+](=O)[O-])cc2s1)(C(F)(F)F)C(F)(F)F)c1ccccc1`, the inhibition is 56.4% (active).

As for `O=S(=O)(Nc1cc(Cl)ccc1N1CCOCC1)c1ccccc1Cl`, the inhibition is 3.16%.

Consider `O=C1c2ccccc2-c2ncnc3c(N4CCOCC4)cc(N4CCOCC4)c1c23`, for which the inhibition is 54% (active).

`Cc1ccc(S(=O)(=O)NNC(=S)NC(C)(C)C)cc1`: the inhibition was 0.02%.

`Cc1cc(NC(=O)CN2C(=O)NC(CC(C)C)C2=O)no1` (stereo not given): the inhibition was 56.2% (active).

As for `Cc1ccc(CNC(=O)c2cc(-c3ccccc3C)n(CC3CC(c4cccc([N+](=O)[O-])c4)=NO3)n2)cc1` (stereo not given), the inhibition was 78.1% (active).

`CC(C)[C@H](NC(=O)N1CCn2c1nc1ccccc12)C(=O)NCc1ccc2c(c1)OCO2`: the inhibition was -3.94%.

Consider `CCN(CC)CCN(C(=O)c1cc(Cl)sc1Cl)c1nc2cc3c(cc2s1)OCO3`, for which the inhibition was -22.2%.

Consider `CN(C)CCCO/N=C(\c1ccccc1)c1ccncc1`, for which the inhibition was 1.7%.

Take `Cc1cccc(N(C(=O)c2sc(C)nc2C)C(C(=O)NCC2CCCO2)c2ccccc2)c1` (stereo not given): the inhibition was 54.8% (active).

As for `Cc1cc(NC(=O)CN2C(=O)NC(CCc3ccccc3)C2=O)no1` (stereo not given), the inhibition was 5.91%.

With `Cc1cc(C)c2c(=O)[nH]c(SCC(=O)Nc3ccc(Br)cc3)nc2n1`, the inhibition is -6.59%.

With `COCCn1c(C)cc(C(=O)CSc2nc3ccccc3c(=O)n2C(C)COC)c1C` (stereo not given), the inhibition was 25.5%.

The record behind these values is PubChem BioAssay AID588475 (Sanford-Burnham Center for Chemical Genomics, 2011).
